The campaign covered roughly 31,000 sequences. About 1,400 (4.5%) were called active.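 The calls were made as follows: active = median seed-adjusted z-score above 1 or below -1; inactive = the rest.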 This excerpt belongs to a sample that is enriched for actives.
experiment: Novel Modifiers of Survival Motor Neuron (SMN) Protein: Gene Identification via Genome-wide siRNA Screen; details: HEK293T SMN2-luciferase reporter, siRNA knockdown, 72 h; actives lie on both sides;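 also: luminescence tracks full-length SMN protein made from the SMN2 reporter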
How it was run: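 Steps: spot 1 pmol siRNA, add Lipofectamine RNAiMax in serum-free DMEM, seed HEK293T SMN2–luciferase reporter cells; incubate 72 h at 37 °C; add ONE-Glo; normalize luminescence to control siRNA, log10, MAD. Candidates: |MAD| > 1.0.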

| Sequence | median seed-adjusted z-score |
| --- | --- |
| GCCGUUUGACCAUACAUUATT against SNTB1 | 0.488 (inactive) |
| AGGAGAAUGUGAUCCGAGATT against TXNDC14 | -2.39 (active) |
| AAUUCAAGCUAUGAAGAUATT against ACO2 | -1.57 (active) |
| GAGUUGAAAAUGACAAUGATT against CLSTN1 | 0.0811 (inactive) |
| GGAUGAUCGAGACCAGUUUTT against XPO4 | 0.616 (inactive) |
| GCCUUUGCAGGUAUCAGAATT against LYPLA1 | 0 (inactive) |
| GGGAAUUUCUGACCUAGUATT against ABCD3 | -0.24 (inactive) |
| CGAACUUCCUCAUCGGCAATT against PRLHR | 0 (inactive) |
| UGAUAUCGGCUACGUCAAATT against NAGK | 0.446 (inactive) |
| CCAAAGAUAUCGGACCCUATT against PI4K2A | -0.486 (inactive) |
| GCUACGAUCACAUUACGAATT against JARID1D | 0.293 (inactive) |
| GCGUGAAUGAGGUGGAUUATT against ETNK2 | -0.74 (inactive) |
| UGAUGAACUCGGAAAUGCATT against PPAPDC1A | 0.634 (inactive) |
| AGCCUUUAAUCAUUUCUCATT against ZNF85 | -1.01 (active) |
| GGACAAAGCAUUGACAAUUTT against KCNJ13 | 0.327 (inactive) |
| AAGACAUACCGACCUCUUATT against PPIL3 | 0.282 (inactive) |
| GCGGGAGAAGCUUACCUUUTT against DPP3 | -0.261 (inactive) |
| GGACAGCUAUGACUCGGAUTT against DOC2A | 0.299 (inactive) |
| GAAAGAUUGUACCAGUUGATT against CMPK1 | -0.363 (inactive) |
| GCAUUGGAACGAUUCUAAATT against CTPS2 | 1.08 (active) |
| GAACCACAAGGAGAAGUUUTT against PSMC3 | -0.701 (inactive) |
| CUAUAGUGGUUCAUCACAATT against GCNT1 | 0.463 (inactive) |

| Sequence | median seed-adjusted z-score |
| --- | --- |
| GCACAAGCAUUGGAAAUAATT against MAP4 | 1.67 (active) |
| CGAUCGCAAGUACCACGAATT against ATP8B1 | 0.357 (inactive) |
| GCAUCUGAAGACUCAGGCATT against TAZ | 0.0549 (inactive) |
| GGAAGAUGUUGACAUAUUUTT against ACAT2 | 1.25 (active) |
| CCAUCUCAGGAGUUAGCUATT against ZNF281 | 1.19 (active) |
| GUAACAACAAAUACUCAUATT against KCTD10 | -0.506 (inactive) |
| UCACGUCACUACUUAAAAATT against ZNF644 | 0.389 (inactive) |
| GCUUUGUCACAUAACGUGATT against SLC38A2 | -1.04 (active) |
| AGACGGUCCUCUUUCGACATT against LOC442229 | 0.183 (inactive) |
| GGGACUUUUGCAAAGGAAATT against CLEC5A | -1.07 (active) |
| GGCAAGUAGAUAGUACAUUTT against ZNF507 | -0.262 (inactive) |
| ACGCAGAUUUCUACAGAAATT against COX6C | -0.0449 (inactive) |
| GGAUCUGACAGUUCCAGAATT against CLDN20 | -0.00173 (inactive) |
| CAACUAGUGCAACCAGUAATT against ZNF207 | -3.1 (active) |
| GGACAAGAAUUUUGCCUUUTT against U2AF2 | 2.14 (active) |
| UGGUGUACACUGUUACUCATT against LOC158381 | 0 (inactive) |
| GAGCAGUCGCGAGAAGAUUTT against PPP1R12C | -0.535 (inactive) |
| CGGGAACUAUCCAAACAAUTT against DMBT1 | -0.131 (inactive) |
| GGAUUUGAGGGAAAACGCATT against FMO2 | -0.265 (inactive) |
| GCUAGAACGGGAACGAAGATT against NEK10 | -0.0464 (inactive) |
| CCGUGUCCAGGAACCUAUATT against LPHN3 | -0.0576 (inactive) |
| CUCUCUAUAUUGAAACCAATT against CHN1 | 2.1e-05 (inactive) |

| Sequence | median seed-adjusted z-score |
| --- | --- |
| GCUUUGACCUUCUUAGCAATT against SMARCAL1 | -0.145 (inactive) |
| GGGUCAUUCUAUGGGCAAATT against OGFOD2 | 0.493 (inactive) |
| GGAUAUUGCGUUUGGAACATT against TDP1 | -0.352 (inactive) |
| CGAGCCCAAGGAACAUGAATT against NKX2-3 | -0.2 (inactive) |
| GCCUCUUAAUUUACCAGAATT against OGN | 0.0889 (inactive) |
| CCACAGAUGUGCAUAAACATT against NFKB2 | -0.132 (inactive) |
| GGAAUUUAAGUGAUAGUGATT against CPEB2 | -0.00928 (inactive) |
| AGUUCUACAUGCCGGAUGATT against GGTLC1 | -0.298 (inactive) |
| GCAUGUAUCUGCUUGAUAUTT against ODC1 | -1.64 (active) |
| GGGCCGAACUGAAAUACGATT against FGD2 | 0.0293 (inactive) |
| GGAAAUCUCGGAGAUCACATT against MLYCD | -0.154 (inactive) |
| GUUUCAUCUGGGUUCGCUATT against SF3B3 | -2.53 (active) |
| GGCUAAUACUGGAAUUGCUTT against SLC38A2 | -1.04 (active) |
| GUAUCUGACUGACAUCCUUTT against PLCH2 | 0.593 (inactive) |
| ACUCUAUCCUUGCUUUGCATT against ZNF219 | 0.127 (inactive) |
| UCAUCUUCUUUGACCCAGATT against HNF4A | -0.0274 (inactive) |
| GGACUACACGUACUUCUCATT against KIRREL3 | -0.206 (inactive) |
| CAAUUCUUAUUGACUCAUATT against IFNA1 | -0.625 (inactive) |
| GCACGCGGCUAUACAAUCATT against SLC25A34 | -0.256 (inactive) |
| AGGAGUCCCUAAUGCUACATT against TRIM74 | 0.0932 (inactive) |
| AGAUCGACGUGAUCAAGCATT against GNAS | -0.531 (inactive) |
| GGAAACGACCUGUCAAAGATT against PHAX | -0.0716 (inactive) |

| Sequence | median seed-adjusted z-score |
| --- | --- |
| GACCCACUCUUGAAAGACATT against ZNF304 | -0.44 (inactive) |
| GGAAGGCUCCAAACGGAAATT against PBRM1 | -0.118 (inactive) |
| GGACCAGAACCACAAGCAATT against GHSR | 0.18 (inactive) |
| CUUCGUAUGUUUACAAGAATT against GUCY2C | -0.0181 (inactive) |
| AGCUCACGCUGUGCAUGUGTT against TREX2 | -0.918 (inactive) |
| GUAGGUGAGUGGAAAUUCATT against DRD2 | -0.0273 (inactive) |
| AGCGCAUGAUUGACAGUGATT against CACNG1 | -0.452 (inactive) |
| ACAUAGUAAAGACUUUCUATT against PIGA | -0.0514 (inactive) |
| ACAAUUAUUGGAAAGAGAATT against SPRYD5 | 0.151 (inactive) |
| GGAAGAGACUUUGUCCACATT against BIRC7 | -1.44 (active) |
| CACCUGCGAGUGUUCCAAUTT against CSTB | 1.08 (active) |
| GGACUUACCUCAAUCAGAUTT against ZDHHC13 | -0.381 (inactive) |
| GAACUUGACCAGUUAGACUTT against GTF3C3 | 0.21 (inactive) |
| GGCAUCCGCUUGUACUACATT against DBH | 0.337 (inactive) |
| UGAAGAACCUGGACGCCAATT against CCL24 | 0 (inactive) |
| GUAGCUCCGAGGUCUGAUATT against SMARCA4 | 0.223 (inactive) |
| CAUUGUGAGCUAUAACGAUTT against CDH10 | 0 (inactive) |
| GCAGCUUUAACCAUUAAAATT against LTB4R | 0.498 (inactive) |
| GAAGCUACAUGGGAAGUGUTT against SIRT7 | -0.427 (inactive) |
| GCAGAGAACUGGUUCCGAATT against ZNF512B | 0.212 (inactive) |
| AGAUCAUUGCUUUCAGUGATT against PRDX1 | 0.288 (inactive) |
| AGCAGAAGAUGGUAGAUGATT against VIL1 | 0.368 (inactive) |

| Sequence | median seed-adjusted z-score |
| --- | --- |
| CAUCGAAUCCUUACCCGAATT against AASDHPPT | 0.64 (inactive) |
| GCACAAGGAGUGACCUUCUTT against GCHFR | -0.559 (inactive) |
| CAAGCGGACCAGGACCUAUTT against CSDC2 | -0.321 (inactive) |
| UAAACUCGUUAGUCAAUUATT against SLC7A9 | 0.194 (inactive) |
| GAACAUCGUUAUAAGUUGATT against CNTN3 | 0.732 (inactive) |
| GAAAUUGAUAAGCAAAGUATT against TRO | 2.04 (active) |
| GAACUUGUCUUGCGCAAAATT against ZEB1 | -0.163 (inactive) |
| CUCCUGAGAUAAUAAUGAATT against RFC3 | 0.733 (inactive) |
| CAACUGCUACCUUAGCAUATT against RNF133 | 0 (inactive) |
| GCUUUUACAACAUUUCGAATT against SLC30A4 | 0.158 (inactive) |
| GGACUUACACUCUUAGGAATT against MAOB | 0 (inactive) |
| GAUGCAUUCGAUGACCUGATT against PTGES2 | -0.02 (inactive) |
| GGAAAGUUAUCAGGAUGCATT against SAG | 0 (inactive) |
| GGAUAGAGGUUUCCAGUUUTT against CNBP | -1.14 (active) |
| CCCAGAAGAUUACCUUUGATT against NARG1L | 0.0121 (inactive) |
| CCAUGCCCUAUGUUAAGAATT against RRM2B | -0.128 (inactive) |
| GGAUCUCAGUCAAAGGCAUTT against CPZ | -0.0748 (inactive) |
| GGUCUUUACUGGAUUCAGATT against SERINC3 | 0.29 (inactive) |
| CAUCUAGGAUUUUAAGGGATT against ASGR1 | -0.128 (inactive) |
| AAAUCUCAAUGGUCGCUAUTT against FCN3 | -0.112 (inactive) |
| GGAAUACCUUAUUGAUGUATT against CST8 | -0.0126 (inactive) |
